Test results as given in PubChem BioAssay AID1159580 (chemical genetic matrix, 2015).
Where “and” joins values, the source holds several entries; their conditions need not be identical. Equal values may be shown once. The campaign covered roughly 5,500 compounds. About 2,000 (36%) were called active. About 18% were inconclusive and are not listed. Cut-off read from the data, not from the text of the source: active = normalized growth mostly below about 0.91 (no sharp cut-off); inconclusive = no clear call, values can overlap the other calls; inactive = mostly above about 0.92. Some of the results follow.

Assay: chemical genetic growth profiling, strain panel (AID 1159580);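 note: tested at 20 µM; growth read once vehicle control cultures reached saturation at 30 °C; 1 = growth at the plate median or of vehicle wells; lower values mean less growth of the strain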
Conditions: S. cerevisiae deletion strains, growth OD

Measured: normalized growth

CCCC(C)C1(CC)C(=O)NC(=O)NC1=O (configuration not stated)
inactive: locus YAL013W, strain DEP1, active compounds read low 1.01 | locus YAL021C, strain ccr4, active compounds read low 0.996 | locus YAL026C, strain drs2, active compounds read low 1 | locus YAL030W, strain snc1, active compounds read low 1 | locus YBL061C, strain skt5, active compounds read low 1 | locus YBR009C, strain hhf1, active compounds read low 1.01 | locus YBR021W, strain FUR4, active compounds read low 1 | locus YBR023C, strain chs3, active compounds read low 1 | locus YBR171W, strain sec66, active compounds read low 1 | locus YBR229C, strain ROT2, active compounds read low 1.01 | locus YBR231C, strain swc5, active compounds read low 0.994 | locus YBR279W, strain paf1, active compounds read low 1 | locus YCL011C, strain gbp2, active compounds read low 1 | locus YCL016C, strain dcc1, active compounds read low 0.999 | locus YCL029C, strain bik1, active compounds read low 1.03 | locus YCL061C, strain MRC1, active compounds read low 1 | locus YCL069W, strain vba3, active compounds read low 0.998 | locus YCR088W, strain abp1, active compounds read low 0.996 | locus YDL005C, strain med2, active compounds read low 0.992 | locus YDL035C, strain GPR1, active compounds read low 1.03 | locus YDL040C, strain nat1, active compounds read low 1 | locus YDL074C, strain BRE1, active compounds read low 1.03 | locus YDL101C, strain DUN1, active compounds read low 1.02 | locus YDL134C, strain PPH21, active compounds read low 1.02 | locus YDL185W, strain tfp1, active compounds read low 1.02 | locus YDL192W, strain arf1, active compounds read low 1.02 | locus YDR001C, strain nth1, active compounds read low 0.998 | locus YDR069C, strain doa4, active compounds read low 1 | locus YDR101C, strain arx1, active compounds read low 1.01 | locus YDR137W, strain rgp1, active compounds read low 1.03 | locus YDR150W, strain NUM1, active compounds read low 1.02 | locus YDR159W, strain sac3, active compounds read low 0.995 | locus YDR162C, strain NBP2, active compounds read low 1.03 | locus YDR195W, strain ref2 0.982 | locus YDR297W, strain sur2, active compounds read low 1 | locus YDR318W, strain mcm21, active compounds read low 1.03 | locus YDR334W, strain swr1, active compounds read low 1.01 | locus YDR335W, strain msn5, active compounds read low 1 | locus YDR388W, active compounds read low 1.01 | locus YDR392W, strain spt3, active compounds read low 1.02 | locus YDR502C, strain sam2, active compounds read low 1.02 | locus YEL003W, strain gim4, active compounds read low 1.01 | locus YEL037C, strain rad23, active compounds read low 0.992 | locus YEL061C, strain CIN8 (second series), active compounds read low 1 | locus YEL061C, strain CIN8, active compounds read low 1.01 | locus YER015W, strain faa2, active compounds read low 1 | locus YER016W, strain bim1, active compounds read low 1.03 | locus YER110C, active compounds read low 1.01 | locus YER111C, strain swi4, active compounds read low 0.988 | locus YER155C, strain BEM2 (second series), active compounds read low 0.999 | locus YER155C, strain BEM2, active compounds read low 1.01 | locus YER167W, strain BCK2, active compounds read low 1.03 | locus YFR010W, strain ubp6, active compounds read low 1.01 | locus YGL078C, strain dbp3, active compounds read low 1.01 | locus YGL086W, strain mad1, active compounds read low 1.02 | locus YGL167C, strain pmr1, active compounds read low 1 | locus YGL173C, strain kem1, active compounds read low 0.993 | locus YGL227W, strain vid30, active compounds read low 0.99 | locus YGL240W, strain doc1, active compounds read low 0.989 | locus YGL248W, strain PDE1, active compounds read low 1.01 | locus YGL253W, strain hxk2, active compounds read low 1 | locus YGR078C, strain PAC10, active compounds read low 1.02 | locus YGR135W, strain pre9, active compounds read low 1 | locus YGR229C, strain SMI1, active compounds read low 1.02 | locus YGR252W, strain gcn5, active compounds read low 1.05 | locus YHR013C, strain ard1, active compounds read low 0.978 | locus YHR027C, strain rpn1, active compounds read low 1 | locus YHR030C, strain SLT2, active compounds read low 1.01 and 0.987 | locus YHR079C, strain IRE1 (second series), active compounds read low 1.02 | locus YHR079C, strain IRE1, active compounds read low 0.979 | locus YHR094C, strain hxt1, active compounds read low 1.01 | locus YHR129C, strain ARP1, active compounds read low 1 | locus YHR142W, strain chs7, active compounds read low 1 | locus YHR200W, strain rpn10, active compounds read low 1.02 | locus YIL066C, strain RNR3, active compounds read low 1.01 | locus YIL073C, strain SPO22, active compounds read low 1.08 | locus YIL125W, strain kgd1, active compounds read low 1.02 | locus YIR030C, strain dcg1, active compounds read low 1.02 | locus YJL092W, strain hpr5, active compounds read low 0.995 | locus YJL095W, strain BCK1 (second series), active compounds read low 1 | locus YJL095W, strain BCK1, active compounds read low 1.02 and 0.993 | locus YJL115W, strain asf1, active compounds read low 0.999 | locus YJL129C, strain trk1, active compounds read low 1.02 | locus YJL134W, strain LCB3, active compounds read low 1.01 | locus YJL154C, strain vps35, active compounds read low 1 | locus YJL164C, strain tpk1, active compounds read low 1.01 | locus YJL166W, strain qcr8, active compounds read low 1 | locus YJL168C, strain set2, active compounds read low 1.03 | locus YJL187C, strain SWE1 (second series), active compounds read low 1.01 | locus YJL187C, strain SWE1, active compounds read low 0.999 | locus YJR043C, strain POL32, active compounds read low 1.05 | locus YJR066W, strain TOR1, active compounds read low 0.954
